Values without a mark were called inactive. Records with an inconclusive call do not appear. The source made the active and inactive calls. Unless noted, the call rests on the fitted dose curve; in most records, active means well fitted curve in the direction sought with a large enough effect; inconclusive means small, poorly fitted or top-dose-only effect, or another doubt; inactive means no such curve, though single readings can be large; an effect the other way counts as inactive or inconclusive.
What was measured:
[1] = biological target: Lysosomal acid glucosylceramidase (Homo sapiens) (UniProt P04062); test: Glucocerebrosidase-p2 (AID 348; in the data active means potency below about 10 µM; further: potency means the concentration at half of the fitted maximal effect); details: purified GBA, blue fluorogenic substrate, 40 min
In short: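 Compounds titrated from 0.6 nM upwards against 0.2 nM enzyme in pH 5.9 citric acid/KH2PO4, taurocholate, tween-20; blue fluorogenic substrate 80 uM, 40 min room temperature, stopped and read Ex 365/Em 440 for AC50.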

[2] = AP1 Signaling Pathway (AID 357; active means well fitted curve in either direction with a large enough effect, not every such curve was filed as active; further: on the % scale 0 is the no-effect control and ±100 the full control effect); details: ME-180 AP-1-bla reporter, EGF-induced, beta-lactamase ratio, 5 h; at 7.69 µM (top of the series) unless noted
In short: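 ME-180 cells with beta-lactamase reporter under AP-1 response element, stimulated with EC50 EGF; compounds tested in titration series, 5 h at 37 °C. CCF4 substrate added 2.5 h at room temperature; 460/530 nm emission ratio gave %activity and AC50.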

[3] = biological target: Cytochrome P450 1A2 (Homo sapiens) (UniProt P05177); test: p450-cyp1a2 (AID 410; calls by dose curve; further: potency means the concentration at half of the fitted maximal effect); details: recombinant CYP1A2, luciferin-ME demethylation, luminescence; series mostly up to 57 µM
In short: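 Luminescent readout of luciferin formed from Luciferin-ME by human CYP1A2; data normalized against complete inhibition by 57 uM furafylline. Enzyme 20nM, substrate 100uM at Km, 100mM KPO4 buffer, 60 min reaction at room temperature.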

[4] = Stat Signaling Pathway (AID 446; active means well fitted curve in either direction with a large enough effect, not every such curve was filed as active;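 further: ME-180 cervical cancer cells given 40 pM IL-6 alongside compound; SIE-controlled beta-lactamase reporter measured as 460/530 nm FRET emission ratio; on the % scale 0 is the no-effect control and ±100 the full control effect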); details: ME-180 SIE beta-lactamase reporter, IL-6 stimulated, 5 h; series mostly up to 7.69 µM
In short: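 IL-6/STAT signaling read in ME-180 cells via an SIE beta-lactamase reporter. Stimulus was 40 pM IL-6 (its AC50) for 5 hrs, so both activation and inhibition register.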

[5] = biological target: Glucocorticoid receptor (Homo sapiens) (UniProt P04150); test: GR-GFP Redistribution (AID 450;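 active means compounds whose dose series gives a full or clear partial fitted curve of increased nuclear translocation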; further: potency means the concentration at half of the fitted maximal effect); details: U2OS GR-GFP nuclear translocation, laser cytometry, 2 h
[6] = biological target: Glucocorticoid receptor (Homo sapiens) (UniProt P04150); test: GR-EFC Redistribution (AID 451; calls by dose curve; further: potency means the concentration at half of the fitted maximal effect); details: CHO-K1 GR-EFC translocation, beta-gal luminescence, 2 h
In short: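 CHO-K1 cells stably expressing nuclear-localized β-gal enzyme acceptor and GR fused C-terminally to the enzyme donor fragment; ligand-driven nuclear translocation restores β-gal by complementation. Compounds titrated up to 46 uM final, 2 h at 37 °C; luminescence read.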

[7] = biological target: Mitogen-activated protein kinase 10 (Mus musculus) (UniProt Q61831); test: JNK3 AlphaScreen Assay (AID 530; active means well fitted curve in either direction with a large enough effect, not every such curve was filed as active;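 further: kinase came from lysate of stimulated human HepG2 cells; signal reports phosphorylation of biotinylated GST-cJun 1-79 at Ser73 with 10 µM ATP; on the % scale 0 is the no-effect control and ±100 the full control effect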); details: JNK3 lysate, c-Jun phosphorylation; series mostly up to 57.1 µM
In short: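 Inhibitors reduce antibody binding to phosphorylated biotin-cJun, lowering AlphaScreen luminescence. Lysates from HepG2 cells pre-activated by IL-1beta plus TNF-alpha supplied JNK3; compounds were titrated.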

[8] = biological target: 3',5'-cyclic-AMP phosphodiesterase 4B (Homo sapiens) (UniProt Q07343); test: qHTS Assay for Inhibitors of PDE-IV (AID 607; active means well fitted activation curve with a large enough effect in the main read-out, with a control signal flat, not every such curve was filed as active; further: potency means the concentration at half of the fitted maximal effect); details: HEK293 ACTOne CNG channel cells, membrane potential fluorescence; series mostly up to 22.9 µM
In short: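 Live HEK293 cells with a modified cyclic nucleotide-gated (CNG) channel report intracellular cAMP via membrane-potential dye fluorescence (ex 535/em 590 nm). Endogenous PDE-IV was targeted. Compounds were tested at up to 22.9 uM final; RO 20-1724 100 uM served as control.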

[9] = biological target: Cytochrome P450 3A4 (Homo sapiens) (UniProt P08684); test: qHTS Assay for Inhibitors and Substrates of Cytochrome P450 3A4 (AID 884); details: recombinant CYP3A4, Luciferin-PPXE luminescence; series mostly up to 57.1 µM; further: potency means the concentration at half of the fitted maximal effect; nearly all actives have a fitted effect of over 50% in size
In short: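 20 nM human CYP3A4 with 25 uM Luciferin-PPXE (at KM) in 200 mM KPO4, preincubated 10 min with compound; NADPH regeneration started a 60 min RT reaction. Luciferin detected by luminescence, normalized to 57 uM ketoconazole as full inhibition.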

[10] = biological target: Cytochrome P450 3A4 (Homo sapiens) (UniProt P08684); test: qHTS Assay for Activators of Cytochrome P450 3A4 (AID 885); details: recombinant CYP3A4, Luciferin-PPXE luminescence, 60 min; series mostly up to 57.1 µM; further: nearly all actives have a fitted effect of over 65% in size
In short: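 Quantitative HTS format: compounds preincubated with 20nM human CYP3A4 and Luciferin-PPXE substrate at KM, reaction started by NADPH regeneration, stopped after 60 min, luciferase luminescence read 20 min later.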

[11] = biological target: Cytochrome P450 2C19 (Homo sapiens) (UniProt P33261); test: qHTS Assay for Inhibitors and Substrates of Cytochrome P450 2C19 (AID 899); details: recombinant CYP2C19, luciferin-H EGE luminescence; series mostly up to 57.1 µM; further: potency means the concentration at half of the fitted maximal effect; nearly all actives have a fitted effect of over 60% in size
In short: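 Human CYP2C19 (5nM) with Luciferin-H EGE at 10uM (its KM) in 50mM KPO4 was preincubated with compound for 10 min at 37C. NADPH regeneration started a 60 min 37C reaction. Luciferin was read by luminescence, normalized to 57uM ketoconazole.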

[12] = biological target: Dual specificity protein kinase CLK4 (Homo sapiens) (UniProt Q9HAZ1); test: qHTS Assay for Inhibitors of CDC-like Kinase 4 (Kinase-Glo Assay) (AID 1770); details: recombinant Clk4, Kinase-Glo ATP depletion luminescence; series mostly up to 66.7 µM; further: nearly all actives have a fitted effect of over 65% in size; further: potency means the concentration at half of the fitted maximal effect
In short: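 Readout: Kinase-Glo luminescence from ATP left after a 4.5 h room-temperature reaction of 25 nM Clk4 with 100 uM RS peptide and 1 uM ATP (final). Buffer: 25 mM Tris pH 7.5, 10 mM MgCl2.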

[13] = biological target: Ubiquitin carboxyl-terminal hydrolase 1 (Homo sapiens) (UniProt O94782); test: Inhibitors of USP1/UAF1: Pilot qHTS (AID 504865); details: purified USP1/UAF1, Ub-rhodamine cleavage fluorescence; series mostly up to 54.9 µM;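 further: rhodamine fluorescence freed from ubiquitin-rhodamine substrate followed over time; top concentration of the series differs between compounds; on the % scale 0 is the no-effect control and ±100 the full control effect; nearly all actives have a fitted effect of over 35% in size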
In short: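 1nM USP1/UAF1 + cpd, 15 min RT; start w/ Ub-Rho 150nM final; kinetic FL 480/540 nm, 6 reads q60 s. Buffer 50mM HEPES pH 7.8, 0.5mM EDTA, 1mM TCEP, 0.01% Tween-20, 0.1 mg/ml BSA.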

[14] = NFAT Signaling Pathway (AID 444; active means well fitted curve in either direction with a large enough effect, not every such curve was filed as active;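 further: carbachol stimulus at about its EC50 of 1 µM final; on the % scale 0 is the no-effect control and ±100 the full control effect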); details: Jurkat NFAT-bla M1, carbachol, beta-lactamase ratio, 5 h; at 7.69 µM (top of the series) unless noted
In short: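 Jurkat cells carrying an NFAT-driven β-lactamase reporter and co-transfected muscarinic M1 receptor were treated with compound plus carbachol (1 uM final, an EC50 level) for 5 h at 37 °C. CCF4 loading followed for 1 h at RT; 460/530 nm ratio gave %activity.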

[15] = biological target: Cytochrome P450 2C9 (Homo sapiens) (UniProt P11712); test: qHTS Assay for Inhibitors and Substrates of Cytochrome P450 2C9 (AID 883); details: recombinant CYP2C9, luciferin-H luminescence, 60 min; series mostly up to 57.1 µM; further: nearly all actives have a fitted effect of over 60% in size; further: potency means the concentration at half of the fitted maximal effect
In short: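 Human CYP2C9 (10nM) hydroxylated Luciferin-H (100uM, at its KM) to luciferin in 25mM KPO4. Compound was preincubated 10 min at 37C, then NADPH regeneration started a 60 min reaction at 37C. Luminescence was read after detection reagent, normalized to 57uM sulphaphenazole.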

[16] = biological target: Dual specificity protein kinase CLK4 (Homo sapiens) (UniProt Q9HAZ1); test: qHTS Assay for Inhibitors of CDC-like Kinase 4 (ADP-FP Assay) (AID 1795); details: Transcreener ADP fluorescence polarization; series mostly up to 50 µM; further: nearly all actives have a fitted effect of over 60% in size; further: potency means the concentration at half of the fitted maximal effect
In short: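 FP readout: Orange Transcreener ADP2 tracer (4 nM) plus ADP antibody, read after 30 min at room temperature. Kinase step: 6.25 nM Clk4, 100 uM RS peptide, 1 uM ATP, pH 7.5, 1 h.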

[17] = qHTS Assay for Identification of Small Molecule Agonists for Hypoxia Response Element Signaling Pathway (AID 914; active means well fitted activation curve with a large enough effect in the signal ratio, with a control signal flat, not every such curve was filed as active; the % refers to the signal ratio; further: potency means the concentration at half of the fitted maximal effect; on activation: % of control where 0% means no effect); details: ME-180 (cervical carcinoma) HRE-bla reporter, beta-lactamase ratio, CoCl2, 17 h; activation: hits give high values
In short: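 Read-out: CCF4 FRET ratio of 460nm to 530nm emission (excitation 405nm) after 2.5 hours at room temperature, taken from HRE-bla ME-180 cells that had been exposed to compound and EC50 CoCl2 for 17 hours.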

Chain of Glucocorticoid receptor (Homo sapiens) (P04150 whole entry, looked up, the tested form may be a part): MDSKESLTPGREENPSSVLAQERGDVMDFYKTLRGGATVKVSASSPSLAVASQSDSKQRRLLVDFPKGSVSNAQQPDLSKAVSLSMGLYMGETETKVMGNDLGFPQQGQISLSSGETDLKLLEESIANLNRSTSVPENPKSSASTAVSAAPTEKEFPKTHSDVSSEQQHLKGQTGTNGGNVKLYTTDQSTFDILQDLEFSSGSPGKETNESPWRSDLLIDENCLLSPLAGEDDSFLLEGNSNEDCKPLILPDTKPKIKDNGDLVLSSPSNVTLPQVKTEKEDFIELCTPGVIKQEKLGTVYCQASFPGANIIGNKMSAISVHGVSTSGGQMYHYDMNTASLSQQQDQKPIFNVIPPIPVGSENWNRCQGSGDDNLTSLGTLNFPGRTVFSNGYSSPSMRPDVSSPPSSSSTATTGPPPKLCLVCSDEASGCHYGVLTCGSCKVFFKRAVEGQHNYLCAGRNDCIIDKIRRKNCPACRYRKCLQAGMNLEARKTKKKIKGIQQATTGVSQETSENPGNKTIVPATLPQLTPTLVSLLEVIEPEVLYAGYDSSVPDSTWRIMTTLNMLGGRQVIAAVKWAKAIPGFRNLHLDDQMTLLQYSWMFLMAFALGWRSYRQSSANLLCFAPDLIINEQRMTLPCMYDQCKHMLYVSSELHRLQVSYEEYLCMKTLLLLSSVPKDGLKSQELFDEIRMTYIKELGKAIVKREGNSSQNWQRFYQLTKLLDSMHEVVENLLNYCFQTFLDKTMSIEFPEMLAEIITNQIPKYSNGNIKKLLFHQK
Chain of Ubiquitin carboxyl-terminal hydrolase 1 (Homo sapiens) (O94782 whole entry, looked up): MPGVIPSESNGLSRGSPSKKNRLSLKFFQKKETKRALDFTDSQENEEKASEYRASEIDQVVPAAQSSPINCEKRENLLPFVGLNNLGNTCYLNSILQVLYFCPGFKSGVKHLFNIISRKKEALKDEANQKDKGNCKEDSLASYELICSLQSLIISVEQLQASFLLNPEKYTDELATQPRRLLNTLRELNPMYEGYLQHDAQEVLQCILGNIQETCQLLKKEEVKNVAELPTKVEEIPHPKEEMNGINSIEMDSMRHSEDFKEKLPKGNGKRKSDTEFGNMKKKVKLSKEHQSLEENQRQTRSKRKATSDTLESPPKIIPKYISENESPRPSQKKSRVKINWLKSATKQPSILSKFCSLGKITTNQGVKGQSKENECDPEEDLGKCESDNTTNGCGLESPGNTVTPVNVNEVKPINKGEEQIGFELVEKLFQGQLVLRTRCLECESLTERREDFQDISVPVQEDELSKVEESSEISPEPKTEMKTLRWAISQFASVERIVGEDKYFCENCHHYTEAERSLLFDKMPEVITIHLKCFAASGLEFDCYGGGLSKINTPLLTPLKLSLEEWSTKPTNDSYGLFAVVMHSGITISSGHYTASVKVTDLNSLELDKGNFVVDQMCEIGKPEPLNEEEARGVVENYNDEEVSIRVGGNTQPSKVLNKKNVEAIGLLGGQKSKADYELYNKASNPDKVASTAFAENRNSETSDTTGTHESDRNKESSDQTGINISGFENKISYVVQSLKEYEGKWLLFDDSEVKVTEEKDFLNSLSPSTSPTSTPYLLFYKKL
Chain of Lysosomal acid glucosylceramidase (Homo sapiens) (P04062 whole entry, looked up): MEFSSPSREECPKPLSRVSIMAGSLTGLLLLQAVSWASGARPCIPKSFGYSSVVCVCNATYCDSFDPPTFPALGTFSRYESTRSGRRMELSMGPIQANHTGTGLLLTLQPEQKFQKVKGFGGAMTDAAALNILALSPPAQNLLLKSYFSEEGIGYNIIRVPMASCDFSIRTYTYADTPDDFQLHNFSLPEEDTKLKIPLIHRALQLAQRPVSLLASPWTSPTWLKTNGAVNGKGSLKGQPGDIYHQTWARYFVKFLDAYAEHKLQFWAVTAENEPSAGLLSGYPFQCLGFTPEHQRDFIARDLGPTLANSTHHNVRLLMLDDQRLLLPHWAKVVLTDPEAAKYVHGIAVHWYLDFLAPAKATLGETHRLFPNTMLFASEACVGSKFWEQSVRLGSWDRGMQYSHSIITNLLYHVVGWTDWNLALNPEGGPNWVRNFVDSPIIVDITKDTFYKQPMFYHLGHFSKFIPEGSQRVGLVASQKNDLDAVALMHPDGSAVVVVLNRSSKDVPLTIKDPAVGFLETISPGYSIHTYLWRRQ
Chain of 3',5'-cyclic-AMP phosphodiesterase 4B (Homo sapiens) (Q07343 whole entry, looked up): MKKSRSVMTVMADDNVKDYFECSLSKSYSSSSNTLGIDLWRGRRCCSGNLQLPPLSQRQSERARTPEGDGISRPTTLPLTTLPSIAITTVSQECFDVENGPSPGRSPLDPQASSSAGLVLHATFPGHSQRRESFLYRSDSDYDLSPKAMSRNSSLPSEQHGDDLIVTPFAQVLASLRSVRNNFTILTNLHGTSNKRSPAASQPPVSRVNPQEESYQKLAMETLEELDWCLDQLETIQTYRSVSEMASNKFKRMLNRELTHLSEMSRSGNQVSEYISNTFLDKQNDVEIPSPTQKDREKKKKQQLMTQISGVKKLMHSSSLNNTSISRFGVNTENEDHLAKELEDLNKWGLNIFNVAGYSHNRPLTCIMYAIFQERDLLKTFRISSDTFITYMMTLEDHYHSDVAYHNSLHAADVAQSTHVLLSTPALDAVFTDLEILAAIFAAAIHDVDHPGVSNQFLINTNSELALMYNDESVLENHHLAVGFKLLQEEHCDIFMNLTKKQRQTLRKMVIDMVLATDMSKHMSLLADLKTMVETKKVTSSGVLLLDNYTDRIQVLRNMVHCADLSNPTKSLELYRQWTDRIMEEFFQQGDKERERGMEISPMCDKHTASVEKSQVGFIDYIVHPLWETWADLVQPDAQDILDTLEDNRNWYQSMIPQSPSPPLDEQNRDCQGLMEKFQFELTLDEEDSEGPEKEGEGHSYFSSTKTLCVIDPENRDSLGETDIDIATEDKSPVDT
Chain of Cytochrome P450 3A4 (Homo sapiens) (P08684 whole entry, looked up): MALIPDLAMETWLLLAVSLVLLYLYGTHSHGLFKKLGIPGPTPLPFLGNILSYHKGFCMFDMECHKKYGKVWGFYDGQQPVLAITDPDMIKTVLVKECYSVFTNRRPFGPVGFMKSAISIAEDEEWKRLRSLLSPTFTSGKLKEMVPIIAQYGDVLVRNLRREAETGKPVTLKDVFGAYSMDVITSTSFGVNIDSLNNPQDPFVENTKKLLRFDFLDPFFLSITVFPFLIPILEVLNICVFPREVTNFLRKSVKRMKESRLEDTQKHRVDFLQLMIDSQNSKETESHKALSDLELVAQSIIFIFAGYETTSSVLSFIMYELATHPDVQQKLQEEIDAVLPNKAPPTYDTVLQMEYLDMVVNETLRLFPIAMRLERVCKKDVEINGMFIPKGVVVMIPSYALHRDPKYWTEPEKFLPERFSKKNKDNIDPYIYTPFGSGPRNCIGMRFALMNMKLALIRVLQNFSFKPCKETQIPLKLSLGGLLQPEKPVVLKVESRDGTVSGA
Chain of Cytochrome P450 1A2 (Homo sapiens) (P05177 whole entry, looked up): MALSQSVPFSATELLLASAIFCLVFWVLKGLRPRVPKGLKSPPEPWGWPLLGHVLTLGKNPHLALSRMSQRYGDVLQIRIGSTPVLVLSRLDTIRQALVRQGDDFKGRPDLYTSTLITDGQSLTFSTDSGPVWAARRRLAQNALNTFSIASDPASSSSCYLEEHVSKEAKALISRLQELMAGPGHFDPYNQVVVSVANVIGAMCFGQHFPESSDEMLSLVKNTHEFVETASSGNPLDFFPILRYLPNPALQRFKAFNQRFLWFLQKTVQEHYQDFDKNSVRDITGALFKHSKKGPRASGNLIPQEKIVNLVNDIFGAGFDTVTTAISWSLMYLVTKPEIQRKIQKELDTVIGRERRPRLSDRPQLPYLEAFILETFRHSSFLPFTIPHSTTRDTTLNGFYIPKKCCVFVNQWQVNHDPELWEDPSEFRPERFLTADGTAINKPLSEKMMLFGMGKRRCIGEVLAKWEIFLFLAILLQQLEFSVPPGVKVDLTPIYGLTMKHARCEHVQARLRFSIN
Chain of Dual specificity protein kinase CLK4 (Homo sapiens) (Q9HAZ1 whole entry, looked up): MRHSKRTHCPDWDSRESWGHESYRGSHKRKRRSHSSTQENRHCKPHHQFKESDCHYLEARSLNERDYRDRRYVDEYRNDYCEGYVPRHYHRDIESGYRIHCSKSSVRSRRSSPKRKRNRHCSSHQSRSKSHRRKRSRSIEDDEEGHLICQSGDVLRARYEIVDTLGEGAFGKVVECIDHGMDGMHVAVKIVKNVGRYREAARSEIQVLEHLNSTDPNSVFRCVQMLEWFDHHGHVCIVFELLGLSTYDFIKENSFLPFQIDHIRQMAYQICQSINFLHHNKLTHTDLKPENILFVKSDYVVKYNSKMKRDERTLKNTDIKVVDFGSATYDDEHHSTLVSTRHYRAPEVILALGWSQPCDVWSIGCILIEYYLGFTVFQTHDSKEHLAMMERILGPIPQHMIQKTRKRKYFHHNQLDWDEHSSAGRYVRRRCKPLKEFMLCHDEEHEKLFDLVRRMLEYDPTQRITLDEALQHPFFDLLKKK
Chain of Cytochrome P450 2C9 (Homo sapiens) (P11712 whole entry, looked up): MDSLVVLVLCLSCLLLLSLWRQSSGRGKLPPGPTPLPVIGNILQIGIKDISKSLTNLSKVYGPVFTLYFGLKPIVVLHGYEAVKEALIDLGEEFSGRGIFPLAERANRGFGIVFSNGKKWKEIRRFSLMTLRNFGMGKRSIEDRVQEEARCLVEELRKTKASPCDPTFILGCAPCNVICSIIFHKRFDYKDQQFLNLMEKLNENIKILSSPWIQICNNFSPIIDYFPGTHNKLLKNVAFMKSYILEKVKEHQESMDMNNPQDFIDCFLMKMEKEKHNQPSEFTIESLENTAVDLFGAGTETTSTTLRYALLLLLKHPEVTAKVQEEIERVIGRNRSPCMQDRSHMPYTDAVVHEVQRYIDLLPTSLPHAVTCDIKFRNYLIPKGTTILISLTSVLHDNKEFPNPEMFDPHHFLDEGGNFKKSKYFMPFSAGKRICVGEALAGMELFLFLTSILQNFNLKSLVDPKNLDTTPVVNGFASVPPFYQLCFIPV

Row | Compound | Potency [1] | activity change, negative = inhibition [2] | Potency [3] | outcome [4] | Potency [5] | Potency [6] | Potency [7] | Potency [8] | Potency [9] | outcome [10] | Potency [11] | Potency [12] | Potency [13] | activity change, negative = inhibition [14] | activity change, negative = inhibition [15] | Potency [16] | activation [17] | Potency [15] | Potency [17]
1 | COc1ccc2[nH]cc(CCNc3cc(-c4cccc(C#N)c4)ncn3)c2c1 | > 11.4 µM | -15.9% | 0.794 µM (active) | inactive | > 46 µM | > 46 µM | inactive | inactive | 3.98 µM (active) | inactive | 7.94 µM (active) | 25.1 µM (active) | inactive |  |  |  |  |  | 
2 | COc1ccccc1CNc1ccnc(-c2cccnc2)n1 | > 11.4 µM | -7.12% |  | inactive | > 46 µM | > 46 µM | inactive | inactive |  |  |  | 28.2 µM (active) | inactive | -4.87% |  |  |  |  | 
3 | COc1cccc(-c2nc(N(C)C)c3ccccc3n2)c1 | > 11.4 µM | 15.5% | 0.251 µM (active) |  | > 46 µM | > 46 µM | inactive | inactive | 5.01 µM (active) | inactive |  | 11.2 µM (active) |  | -14.5% | 45.3% [at 2.29 µM] | 11.2 µM (active) |  |  | 
4 | CN(Cc1ccco1)c1cc(-c2ccc3c(c2)OCO3)ncn1 | > 11.4 µM | -0.29% | 0.501 µM (active) | inactive | > 46 µM | > 46 µM | inactive |  | 3.98 µM (active) | inactive |  | 2 µM (active) |  | -0.867% |  | 2.51 µM (active) |  |  | 
5 | COc1ncc2nc(-c3ccccc3)c(=O)n(CCc3ccccc3)c2n1 | > 11.4 µM | -6.17% |  | inactive | > 9.22 µM | > 46 µM |  |  |  |  |  | inactive | inactive | -3.72% |  |  |  |  | 
6 | COc1ccc(-n2c(=O)c(CCc3ccccc3)nc3cnc(OC)nc32)cc1 | > 11.4 µM | -14.2% | 15.8 µM (active) | inactive | > 9.22 µM | > 46 µM | inactive | 2 µM (active) |  | inactive | 6.31 µM (active) | inactive | inactive | 0.705% |  | inactive | -18.9% |  | 
7 | O=c1c(-c2ccccc2)nc2cnc(N3CCOCC3)nc2n1CCc1ccccc1 | > 11.4 µM |  | 12.6 µM (active) |  | > 9.22 µM | > 46 µM |  |  |  | inactive |  | inactive |  |  |  | inactive |  | 7.94 µM (active) | 3.16 µM (active)
